Source: PubChem
CDK5 inh – inhibitors of human CDK5/p35 kinase, primary screen, biochemical, single concentration. Recombinant CDK5/p35, ADP-Glo luminescence, 60 min. inhibition, % at 10 µM. 330,000 compounds, 0.01% hits;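 active = highest replicate inhibition of at least 50% and at least 75% of replicates reaching 50%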;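 note: plate controls were DMSO neutral control for no effect and GW8510 at 10 µM for full effect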
Target sequence (Q00535 whole entry, looked up): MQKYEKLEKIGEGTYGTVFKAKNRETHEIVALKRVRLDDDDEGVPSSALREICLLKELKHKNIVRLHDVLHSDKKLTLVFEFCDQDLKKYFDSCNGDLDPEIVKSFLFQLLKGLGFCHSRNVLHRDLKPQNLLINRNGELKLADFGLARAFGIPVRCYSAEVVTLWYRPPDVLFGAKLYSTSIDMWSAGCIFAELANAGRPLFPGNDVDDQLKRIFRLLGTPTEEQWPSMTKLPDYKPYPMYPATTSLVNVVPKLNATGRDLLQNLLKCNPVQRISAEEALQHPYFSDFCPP
Target sequence (Q15078 whole entry, looked up): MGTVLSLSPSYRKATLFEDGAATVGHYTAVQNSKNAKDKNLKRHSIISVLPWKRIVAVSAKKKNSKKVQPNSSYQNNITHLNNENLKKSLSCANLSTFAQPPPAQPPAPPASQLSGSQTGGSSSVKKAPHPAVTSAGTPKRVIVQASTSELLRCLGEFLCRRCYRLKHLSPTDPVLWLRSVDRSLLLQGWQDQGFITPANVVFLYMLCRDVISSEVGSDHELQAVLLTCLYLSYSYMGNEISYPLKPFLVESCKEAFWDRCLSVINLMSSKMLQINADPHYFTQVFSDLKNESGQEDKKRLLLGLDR
PglD inh – C. jejuni PglD acetyltransferase inhibitors, primary screen, biochemical, DTNB colorimetric, single point | UDP-N-acetylbacillosamine N-acetyltransferase PglD (Campylobacter jejuni) | purified PglD enzyme, DTNB colorimetric CoA detection | inhibition, % at 12.5 µM | 360,000 compounds, 0.098% hits; in the data active = inhibition above about 16%, passing the limit was not always enough
PvdQ inh – P. aeruginosa PvdQ acylase inhibitors, primary screen, biochemical, fluorescence, plate reader and imaging, single point; PvdQ acylase [Pseudomonas aeruginosa LESB58]; purified PvdQ acylase; inhibition, % at 10 µM; 340,000 compounds, 0.063% hits; AID 488965, 2010; in the data active = inhibition above about 30%, passing the limit was not always enough;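 note: 0% = vehicle neutral wells and 100% = reference inhibitor wells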
dFosB act – activators of delta FosB homodimer, primary screen, biochemical, fluorescence polarization, TAMRA-CDK5 oligo, single point. 340,000 compounds, 0.99% hits. Protein FosB (Mus musculus), P13346. activation, % at 25 µM. purified delta FosB; percent of positive-control signal above neutral wells;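 active = mean activation above about 17%, with every replicate also reaching it, limit read from the data, passing the limit was not always enough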
FGF22 binding – binders of human FGF22 protein, primary screen, FGF22 synaptogenesis inhibitor project, biophysical, thermal shift, single point; AID 651658, 2012; recombinant FGF22 thermal shift, SYPRO orange fluorescence; percent of sucrose octasulfate shift, DMSO zero; 340,000 compounds, 1.5% hits; activity (Tm shift, normalised), % at 9.99 µM; Fibroblast growth factor 22 (Homo sapiens), Q9HCT0;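 active = mean Tm shift, scaled 0 neutral to 100 positive control, at about 1.3% or above, every replicate too, limit read from the data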
SIRT5 inh – SIRT5 desuccinylase inhibitors, primary screen, biochemical, fluorescence imaging, single point, set 5 | NAD-dependent protein deacylase sirtuin-5, mitochondrial (Homo sapiens), Q9NXA8 | inhibition, % at 15 µM | Purified SirT5, succinyl-peptide AMC, trypsin-coupled fluorescence | AID 652115, 2013 | 330,000 compounds, 1.1% hits; in the data active = inhibition above about 15%
* hit, by the source's call; ! = not confirmed by another sample. In the library only some 2.8% were active in any assay of this set; here they are far more common.

Results for COc1ccc2c(c1)[C@]1(C(=O)N2C)C2=C(CCCC2=O)Oc2cc(C)oc(=O)c21 ?
FGF22 binding: 43*

What do the screens show for `C[C@H](CO)N1C[C@H](C)[C@H](CN(C)Cc2ccc(-c3ccccc3)cc2)Oc2cc(C#C[C@@H](C)O)ccc2S1(=O)=O`?
PglD inh: 10; FGF22 binding: 0; SIRT5 inh: 25*

What do the screens show for `Cc1ccc(C(F)(F)F)cc1NC(N)=S`?
CDK5 inh: -1; PvdQ inh: -4; dFosB act: 4; FGF22 binding: 44*; SIRT5 inh: 0

How did Cc1cc(C(=O)CSc2nnc(NCc3ccccc3)s2)c(C)n1C do in these assays?
CDK5 inh: 0; PglD inh: 2; PvdQ inh: -3; dFosB act: -5

How did COc1cccc(CNC(=O)COC(=O)c2c(NC(C)=O)sc(C)c2C)c1 do in these assays?
CDK5 inh: 2; PglD inh: 0; PvdQ inh: 10; dFosB act: -6; FGF22 binding: 43*; SIRT5 inh: -2

What do the screens show for `O=C(C[C@@H]1CC[C@@H](NC(=O)c2cccc(F)c2)[C@@H](CO)O1)Nc1nccs1`?
PglD inh: 4; FGF22 binding: 0; SIRT5 inh: 8

Results for Cc1cc2ncc(C(=O)Nc3ccccc3)c(C)n2n1 ?
CDK5 inh: 0; PvdQ inh: -3; dFosB act: 3

Results for CCC(Sc1nc2ncnc(N)c2[nH]1)C(=O)O (stereo not drawn) ?
CDK5 inh: 3; PvdQ inh: -7; dFosB act: 3; FGF22 binding: 0; SIRT5 inh: 17*

Results for O=C(COc1ccc(F)cc1)c1ccc2c(c1)CCCC2 ?
CDK5 inh: 0; PglD inh: -5; PvdQ inh: -7; dFosB act: -6

How did Cc1cccc2c(N)c3c(nc12)CCCC3 (tested in a mixture with another compound) do in these assays?
CDK5 inh: -1; PglD inh: 3; PvdQ inh: -8; dFosB act: -5; FGF22 binding: 0

How did O=C(CN1C(=O)/C(=C/c2ccc(F)cc2)SC1=S)NC1C=CS(=O)(=O)C1 (stereo not drawn) do in these assays?
CDK5 inh: 1; PglD inh: 5; PvdQ inh: 3; dFosB act: 26*; FGF22 binding: 0; SIRT5 inh: 8

What do the screens show for `COC(=O)c1sc2ncccc2c1OCc1cccc(Cl)c1`?
CDK5 inh: 2; PglD inh: 7; PvdQ inh: -18; dFosB act: -19

How did CCCN(C)C[C@@H]1OCCCC[C@H](C)Oc2ccc(NC(=O)Nc3cccc4ccccc34)cc2C(=O)N([C@H](C)CO)C[C@@H]1C do in these assays?
FGF22 binding: 0; SIRT5 inh: 2

How did O=C(C[C@H]1CC[C@@H](NC(=O)CC2CC2)[C@H](CO)O1)NCc1ccccc1 do in these assays?
SIRT5 inh: -5

What do the screens show for `CCCn1cc(S(=O)(=O)c2ccc(C)cc2)c(=O)c2cc(OC)c(OC)cc21`?
CDK5 inh: 1; PglD inh: -6; PvdQ inh: -1; dFosB act: -9; FGF22 binding: 0; SIRT5 inh: 20*

Results for O=C(O)c1cc(-c2ccco2)nn1-c1ccc(Cl)cc1 ?
CDK5 inh: -5; PvdQ inh: -7; dFosB act: -16; FGF22 binding: 0; SIRT5 inh: 1

How did COC(=O)c1cc(-c2cccc(OC)c2)on1 do in these assays?
CDK5 inh: -3; PglD inh: 3; PvdQ inh: 47*; dFosB act: 3

What do the screens show for `CNC[C@H]1Oc2ccc(NC(=O)NC(C)C)cc2CC(=O)N([C@@H](C)CO)C[C@@H]1C`?
PglD inh: -1; FGF22 binding: 0; SIRT5 inh: -5

How did Cc1ccc(Cc2c(-c3ccc(Cl)cc3)nc3c(Cl)cc(C(F)(F)F)cn23)cc1 do in these assays?
PglD inh: -11; FGF22 binding: 0; SIRT5 inh: -7

How did C/C=C/c1cnc2c(c1)C(=O)N([C@H](C)CO)C[C@@H](C)[C@H](CN(C)Cc1ccncc1)O2 do in these assays?
PglD inh: 13; FGF22 binding: 0; SIRT5 inh: 0

What do the screens show for `CSc1cccc(NC(=S)N(CCCN2CCCC2)Cc2cccn2Cc2ccc(Cl)cc2)c1`?
CDK5 inh: -1; PglD inh: -2; PvdQ inh: -12; dFosB act: 27*; FGF22 binding: 0; SIRT5 inh: -6

What do the screens show for `CN(CC(=O)Nc1ccc(S(N)(=O)=O)cc1)Cc1ccccc1F`?
CDK5 inh: 1; PvdQ inh: -12; dFosB act: -6; FGF22 binding: 42; SIRT5 inh: 21*

What do the screens show for `Cc1ccc(NC(=O)c2cc(S(=O)(=O)N3CCc4ccccc43)cn2C)cc1C`?
CDK5 inh: -1; PglD inh: -4; PvdQ inh: -6; dFosB act: -7; FGF22 binding: 0; SIRT5 inh: -22

What do the screens show for `CN(C)CCCN(C(=O)c1ccc(S(=O)(=O)N2CCc3ccccc3C2)cc1)c1nc2ccc(F)cc2s1`?
CDK5 inh: 1; PglD inh: -1; PvdQ inh: 0; dFosB act: 69*; FGF22 binding: 0; SIRT5 inh: 2

How did CN(C)C(=O)c1ccc(-c2ccc([C@H]3[C@H](CO)N4C(=O)CN(C(=O)CC5CC5)C[C@@H]34)cc2)cc1 do in these assays?
FGF22 binding: 0; SIRT5 inh: -3

What do the screens show for `COc1ccc(NC(=O)N(C)C[C@H]2Oc3c(NC(=O)c4nc5ccccc5s4)cccc3C(=O)N([C@@H](C)CO)C[C@H]2C)cc1`?
CDK5 inh: 0; PglD inh: -1; PvdQ inh: -15; dFosB act: -12; FGF22 binding: 0; SIRT5 inh: 20*!

What do the screens show for `O=C(NCc1ccc(F)cc1)Nc1cccc(Cl)c1`?
CDK5 inh: 0; PvdQ inh: -6; dFosB act: -1; FGF22 binding: 44*; SIRT5 inh: 1

Results for CC(C)(C)OC(=O)N1CCC[C@H]1C(=O)N1CCC[C@H]1C(=O)NCc1ccc(F)cc1F ?
FGF22 binding: 0; SIRT5 inh: 17*
